{"source": "the supplement of paper PMC7380943", "key": {"[1]": {"tested_on": "CLZ3 (HCA2 human fibroblast dual HR-NHEJ reporter)", "test": "NHEJ repair efficiency (GFP+ cells) relative to control (log10 fold); higher = more non-homologous end joining", "details": "5 µM; doxycycline 0.5 ug/mL"}, "[2]": {"tested_on": "CLZ3 (HCA2 human fibroblast dual HR-NHEJ reporter)", "test": "HR repair efficiency (tdTomato+ cells) relative to control (log10 fold); higher = more homologous recombination", "details": "5 µM; doxycycline 0.5 ug/mL"}}}
{"compound": "CC(C)=CCC12Oc3cc(O)ccc3C1(O)Oc1cc(O)c([C@H]3C=C(C)C[C@@H](c4ccc(O)cc4O)[C@@H]3C(=O)c3ccc(O)cc3O)c(O)c1C2=O", "note": "(some centres not stated) [Sanggenon D];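 for HR repair efficiency (tdTomato+ cells) relative to control: compound given one day before doxycycline, which switches on I-SceI endonuclease expression to create double-strand breaks within the integrated reporter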;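 for NHEJ repair efficiency (GFP+ cells) relative to control: compound given one day ahead of doxycycline, which switches on I-SceI endonuclease to cut the chromosomally integrated reporter and create DSBs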", "values": [{"measurement": "NHEJ repair efficiency (log10)", "setting": "[1]", "result": -0.0219}, {"measurement": "HR repair efficiency (log10)", "setting": "[2]", "result": -0.176}]}
{"compound": "CC1CCC(C(C)C)C(O)C1", "note": "(racemic) [dl-Menthol]", "values": [{"measurement": "NHEJ repair efficiency (log10)", "setting": "[1]", "result": 0.0823}, {"measurement": "HR repair efficiency (log10)", "setting": "[2]", "result": 0.0753}]}
{"compound": "O=c1c(O)c(-c2ccc(O)c(O)c2)oc2cc(O)ccc12", "note": "[Fisetin]", "values": [{"measurement": "NHEJ repair efficiency (log10)", "setting": "[1]", "result": -0.223}, {"measurement": "HR repair efficiency (log10)", "setting": "[2]", "result": -0.0214}]}
{"compound": "CCOC(=O)/C=C/c1ccc(O)c(O)c1", "note": "[Ethyl Caffeate]", "values": [{"measurement": "NHEJ repair efficiency (log10)", "setting": "[1]", "result": 0.0562}, {"measurement": "HR repair efficiency (log10)", "setting": "[2]", "result": 0.0777}]}
{"compound": "CC1(C)C=Cc2c(ccc3c2OC[C@@H](c2ccc(O)cc2O)C3)O1", "note": "[Glabridin]", "values": [{"measurement": "NHEJ repair efficiency (log10)", "setting": "[1]", "result": -0.0493}, {"measurement": "HR repair efficiency (log10)", "setting": "[2]", "result": -0.0637}]}
{"compound": "O=C(O)/C=C/c1ccccc1", "note": "[Cinnamic Acid]", "values": [{"measurement": "NHEJ repair efficiency (log10)", "setting": "[1]", "result": -0.0918}, {"measurement": "HR repair efficiency (log10)", "setting": "[2]", "result": 0.0721}]}
{"compound": "c1ccc2c(c1)OC1c3ccccc3OCC21", "note": "(configuration not stated) [Pterocarpan]", "values": [{"measurement": "NHEJ repair efficiency (log10)", "setting": "[1]", "result": 0.112}, {"measurement": "HR repair efficiency (log10)", "setting": "[2]", "result": -0.0555}]}
{"compound": "CC1(C)CC[C@]2(C(=O)O)CC[C@]3(C)C(=CC[C@@H]4[C@@]5(C)CC[C@H](O)C(C)(C)[C@@H]5CC[C@]43C)[C@@H]2C1", "note": "[Oleanolic Acid]", "values": [{"measurement": "NHEJ repair efficiency (log10)", "setting": "[1]", "result": 0.0316}, {"measurement": "HR repair efficiency (log10)", "setting": "[2]", "result": 0.133}]}
{"compound": "CC(C)=CCC[C@](C)(O[C@@H]1O[C@H](CO[C@@H]2O[C@H](CO)[C@@H](O)[C@H](O)[C@H]2O)[C@@H](O)[C@H](O)[C@H]1O)[C@H]1CC[C@]2(C)[C@@H]1[C@H](O)C[C@@H]1[C@@]3(C)CC[C@H](O[C@@H]4O[C@H](CO)[C@@H](O)[C@H](O)[C@H]4O[C@@H]4O[C@H](CO)[C@@H](O)[C@H](O)[C@H]4O)C(C)(C)[C@@H]3CC[C@]12C", "note": "[Ginsenoside Rb1]", "values": [{"measurement": "NHEJ repair efficiency (log10)", "setting": "[1]", "result": 0.0709}, {"measurement": "HR repair efficiency (log10)", "setting": "[2]", "result": 0.217}]}
{"compound": "Cc1cc(O)c2c(c1)C(=O)c1cc(O)cc(O)c1C2=O", "note": "[Emodin]", "values": [{"measurement": "NHEJ repair efficiency (log10)", "setting": "[1]", "result": -0.0237}, {"measurement": "HR repair efficiency (log10)", "setting": "[2]", "result": 0.049}]}
{"compound": "COC(=O)[C@@]1(C)CC[C@]2(C(=O)O)CC[C@]3(C)C(=CC[C@@H]4[C@@]5(C)C[C@H](O)[C@H](O)[C@@](C)(CO)[C@@H]5CC[C@]43C)[C@@H]2C1", "note": "[Phytolaccagenin]", "values": [{"measurement": "NHEJ repair efficiency (log10)", "setting": "[1]", "result": 0.0274}, {"measurement": "HR repair efficiency (log10)", "setting": "[2]", "result": 0.0241}]}
